Measured values taken from ChEMBL document CHEMBL3988442, “University of Dundee, Small-Polar-MMV Screening Library” (2021).
The campaign covered roughly 53,000 compounds. About 900 (1.7%) showed an effect of 50% or more. Only a selection was taken, and strong results are over-represented in it overall.

test system: Mycobacterium tuberculosis; experiment: Cornell - Phenotypic assay to identify agents that inhibit growth of Mycobacterium tuberculosis; assay type: functional; design: scale not given: direction of the effect not stated beside the values; details: 10 mM as filed; unlikely as a test dose

| SMILES | Percent Effect [%] |
| --- | --- |
| CCc1nnc(CN(CC)C(=O)C2CC(=O)N(C3CC3)C2)o1 (stereo not drawn) | 3.101 |
| Cn1cccc1C(=O)N1CCC2(CC1)COC(COc1ccccn1)C2.O=C(O)C(F)(F)F (stereo not drawn) | 9.973 |
| Cc1nc2sccn2c1CNC1(c2ccccc2F)CCCC1.O=C(O)CC(O)(CC(=O)O)C(=O)O | 21.81 |
| COC1CCCN(C2CCN(c3cccc(-c4csc(C)n4)c3)CC2)C1 (stereo not drawn) | -0.3551 |
| CC1CCC(NS(=O)(=O)CC(=O)Nc2ccccc2N2CCCC2)CC1 (stereo not drawn) | 81.68 |
| CCc1cnc(CN(C)C2CCN(Cc3nnc(C4CC4)n3C)C2)o1 (stereo not drawn) | 31.65 |
| Cc1cc(NC(=O)N2CCN(c3cccs3)CC2)ccc1C(N)=O | 3.823 |
| O=C(O)c1cccn1-c1ccc2c(c1)OCCO2 | 28.73 |
| Cn1nc(Br)c2c(NCCCS(N)(=O)=O)ncnc21 | 24.15 |
| Cc1cc(CN(C)C2CCCN(Cc3noc(C4CC4)n3)C2)on1 (stereo not drawn) | 2.145 |
| COCCCSc1ccc(NCc2scnc2C)cc1 | 22.43 |
| CCc1cnc(N2CC[C@H]3[C@@H]2CCC(=O)N3c2cccnc2)nc1.O=C(O)C(F)(F)F.O=C(O)C(F)(F)F | 5.714 |
| Cc1cc(N2CCC(C(=O)O)(n3ccc(C(C)(C)C)n3)CC2)nc(N)n1 | 5.557 |
| CCOc1cccc(C2CC(=O)NCc3nc(N4CCCC4)sc32)c1 (stereo not drawn) | -20.96 |
| CCOc1cccc2c1OCC(=O)N(c1ccc3c(c1)OCO3)C2 | -8.978 |
| Cc1nc(NCCc2ccccc2)cc(C(=O)N2CCCCC2)n1 | -12.22 |
| CC(=O)N1CC[C@@H]2O[C@@H](COCC(=O)N3CCCC3)CC[C@@H]21 | -45.3 |
| Cc1cc(C(=O)N2CC[C@H]3[C@@H]2CCC(=O)N3c2ccccc2)no1 | 0.08428 |
| Br.O=C(CN(C1=NCCCC1)c1ccccc1)c1ccc(OC(F)F)cc1 | 62.24 |
| COc1ccc(NC(=O)Cn2nc(C)c(C)cc2=O)cc1Cl | 14.09 |
| CCc1cc(=O)[nH]c2nnc(SCC(=O)OC)n12 | -7.031 |
| CC(=O)NC1CCN(C(=O)Nc2cccc(C(F)(F)F)c2)CC1 | 20.69 |
| O=C1COC2(CCN(Cc3ccco3)CC2)CN1Cc1cccnc1 | 24.6 |
| CC(C)c1cc(=O)[nH]c(C(C)(C)N)n1.Cl | 8.844 |
| CCOc1ccccc1C(=O)NCCc1ccoc1 | 23.58 |
| Cc1cc(-c2cnc(NC3CC3)nc2-c2ccco2)on1 | 47.86 |
| COc1cc(NCc2cccnc2)c(-c2nn[nH]n2)cc1OC | -25.93 |

| SMILES | Percent Effect [%] |
| --- | --- |
| O=C(O)C(F)(F)F.c1cc(-c2ccc3c(c2)CCC32CCN(c3nncs3)CC2)ccn1 | 20.52 |
| O=C(c1n[nH]c2ccccc12)N1CCCC1c1noc(C2CC2)n1 (stereo not drawn) | 50.46 |
| Cc1cc(C)n(CCN2CCC(N(C)Cc3nnc(C)n3C)C2)n1 (stereo not drawn) | -7.03 |
| Cn1cc(CN2CCC(c3ncc(Cl)cc3S(C)(=O)=O)CC2)cn1 | 39.28 |
| Cc1c[nH]nc1C1CCCN1Cc1ccncc1 (stereo not drawn) | 14.55 |
| CCC1c2ccccc2CCN1CCNS(C)(=O)=O (stereo not drawn) | -0.3963 |
| CCc1ccccc1OC1CN(C(=O)c2ccnc(OC)c2)C1 | 66.55 |
| O=C(Nc1cccs1)NC(CCCO)c1ccccc1 (stereo not drawn) | 101.4 |
| CCc1nnc(Nc2cc(C)nc(C3CCN(c4ccncn4)C3)n2)s1 (stereo not drawn) | -19.2 |
| CSCC[C@@H]1CN2CCC[C@H]2CN1Cc1cn(C)nc1C | -32.61 |
| CCN(C(=O)Cc1ccc(NC(=O)NC2CC2)cc1)c1ccccc1 | -6.305 |
| CCc1ncc2c(n1)CN(Cc1nc(-c3ccco3)oc1C)CC2 | -14.23 |
| CN[C@@H]1CCC[C@@H](Oc2ccccc2Oc2ccc(C)cc2)[C@@H]1O | 74.11 |
| Cc1cc(CN2CCN(Cc3ccc(C#N)cc3F)CC2)no1 | -3.509 |
| Cc1occc1C(=O)N1CCCC(C2=Nc3ccccc3S(=O)(=O)N2)C1 (stereo not drawn) | 60.62 |
| Cc1ncsc1-c1nnc(C2CCCN2C(=O)Cn2cccn2)o1 (stereo not drawn) | -1.275 |
| O=C(C[S+]([O-])Cc1csc(C2CCCC2)n1)Nc1ccccc1 (stereo not drawn) | 105.1 |
| CCCn1cc(C(=O)N2CCCC(Cc3nccs3)C2)cn1 (stereo not drawn) | -22.26 |
| O=C(c1cnco1)N1CCC(Cc2cnc3ccccc3c2)CC1 | 64.83 |
| NC(c1ccccc1)c1ccc(OC(F)F)cc1 (stereo not drawn) | 11.06 |
| O=C(c1cc(-n2cnnn2)ccc1Cl)N1CCCCCC1 | 22.48 |
| COCCC(=O)N1C[C@H]2CN(Cc3cccnc3)C(=O)[C@H]2C1.O=C(O)C(F)(F)F | 9.901 |
| CCc1ccc(NC(=O)C(C)N2CCN(Cc3ncc[nH]3)CC2)cc1 (stereo not drawn) | -0.1574 |
| O=C(c1ccncc1)N1CCc2[nH]nc(Nc3ccccc3)c2C1 | -24.78 |
| COc1nccnc1-c1cccc(-c2ccn(CC3COCCO3)n2)c1 (stereo not drawn) | 14.38 |
| Cc1csc(CNC(=O)NCC(O)c2ccccc2)n1 (stereo not drawn) | -28.19 |
